Inconclusive results are not listed. The source made the active and inactive calls. How the source made its calls: active means hit-call score of the fitted dose curve at least 0.9, where 1 is the maximum; inconclusive means response in the unintended direction; inactive means score below 0.9.
system: not listed separately; assay: NVS_IC_rCaDHPRCh_L: NovaScreen (NVS) Ion Channel Assay for rat Calcium Channel, Type L, Dihydropyridine Site (CaDHPRCh_L) (AID 2283320)
Method in brief: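 Radioligand binding to dihydropyridine site on rat cortical membranes, filter-based scintillation counting, 1 h after dosing. Screened in duplicate at 25 uM; actives rerun in concentration-response up to 50 uM. Loss of signal versus DMSO baseline.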

Structure (SMILES) | outcome | AC50
Oc1cccc2cccnc12 | inactive | 
CC(=O)[O][Hg][c]1ccccc1 |  | 40.5 µM (active)
CCN1CCC2(CC1)COc1cc3c(cc12)N(C(=O)c1ccc(-c2ccc(-c4nnc(C)o4)cc2C)cc1)CC3 |  | 4.93 µM (active)
C=C(C)C(=O)[O][Sn]([CH2]CCC)([CH2]CCC)[CH2]CCC |  | 12.3 µM (active)

biological target: Sodium channel protein type 1 subunit alpha (Rattus norvegicus) (UniProt P04774); assay: NVS_IC_rNaCh_site2: NovaScreen (NVS) Ion Channel Assay for rat Sodium Channel, Site 2 (NaCh) (AID 2283322);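 further: hit means loss of radioligand binding signal relative to DMSO so AC50 marks displacement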
Method in brief: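 Membranes: rat forebrain. Format: competitive radioligand displacement, filter separation, scintillation readout, 1 h exposure. Primary screen in duplicate at 25 uM; actives retested in concentration series.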

Structure (SMILES) | AC50 | outcome
CCNc1nc(NC(C)(C)C)nc(SC)n1 | 12.1 µM (active) | 
CCCCCCCCC(=O)NCc1ccc(O)c(OC)c1 | 1.55 µM (active) | 
N#CCc1ccc(Cl)cc1 |  | inactive
CCC(=O)C(CC(C)N(C)C)(c1ccccc1)c1ccccc1 (stereo not given) | 1.97 µM (active) | 
CC(C)(C)CC(C)(C)c1ccc(O)cc1 |  | inactive
NC(=S)Nc1ccccc1 | 0.569 µM (active) | 
O=C(Cl)c1ccc(Cl)cc1 |  | inactive
CCN1CCC2(CC1)COc1cc3c(cc12)N(C(=O)c1ccc(-c2ccc(-c4nnc(C)o4)cc2C)cc1)CC3 | 3.44 µM (active) | 
CCSC(C)CC1CC(=O)C(C(CC)=NOC/C=C/Cl)=C(O)C1 (stereo not given) |  | inactive
C=C(C)C(=O)[O][Sn]([CH2]CCC)([CH2]CCC)[CH2]CCC | 25 µM (active) | 

biological target: rat Thyrotropin Releasing Hormone Receptor (TRH), Trhr (gene 25570) (UniProt Q01717); assay: NVS_GPCR_rTRH: NovaScreen (NVS) G Protein-Coupled Receptor Assay for rat Thyrotropin Releasing Hormone Receptor (TRH) (AID 2283329);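 further: hit means lower bound tracer signal versus DMSO baseline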
Sequence (Q01717 whole entry, looked up): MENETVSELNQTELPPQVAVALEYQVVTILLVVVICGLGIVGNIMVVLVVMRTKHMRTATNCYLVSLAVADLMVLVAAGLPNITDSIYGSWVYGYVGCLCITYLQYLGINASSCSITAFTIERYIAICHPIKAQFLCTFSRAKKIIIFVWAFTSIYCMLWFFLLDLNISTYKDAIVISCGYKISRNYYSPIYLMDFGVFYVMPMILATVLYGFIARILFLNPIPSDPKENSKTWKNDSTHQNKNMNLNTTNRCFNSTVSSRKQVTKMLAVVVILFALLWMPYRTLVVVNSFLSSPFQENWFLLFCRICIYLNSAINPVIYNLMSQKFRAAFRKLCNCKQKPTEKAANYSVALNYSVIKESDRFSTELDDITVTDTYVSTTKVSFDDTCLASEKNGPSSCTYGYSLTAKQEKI
Method in brief: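 Cell-free radioligand binding on rat forebrain membranes; bound tracer measured by filter-based scintillation counting 4 hours after dosing. Loss of signal versus DMSO baseline indicates displacement; primary screen at 25 uM in duplicate, actives then run in concentration series.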

Structure (SMILES) | outcome | AC50
C1CCC(NC2CCCCC2)CC1 | inactive | 
COc1ccc(C=O)cc1 | inactive | 
COC(=O)c1sccc1S(=O)(=O)NC(=O)Nc1nc(C)nc(OC)n1 | inactive | 
C[C@H]1CCCC(=O)CCC/C=C/c2cc(O)cc(O)c2C(=O)O1 | inactive | 
C[C@]12CC[C@H](O)CC1=CC[C@@H]1[C@@H]2CC[C@]2(C)C(=O)CC[C@@H]12 | inactive | 
O=c1[nH]c(=O)[nH]c(=O)[nH]1 | inactive | 
Oc1cccc2cccnc12 | inactive | 
Clc1nc(Cl)nc(Cl)n1 | inactive | 
CC(C)C1CCC(Cc2ccc(Cl)cc2)C1(O)Cn1cncn1 (stereo not given) | inactive | 
CC(C)c1cccc(C(C)C)c1O | inactive | 
Cc1ccc2ccccc2c1C | inactive | 
O=[N+]([O-])c1ccc(O)c([N+](=O)[O-])c1 | inactive | 
Cl/C=C/Cl | inactive | 
C=C(C)C(=O)[O][Sn]([CH2]CCC)([CH2]CCC)[CH2]CCC |  | 20.3 µM (active)
ClCC(Cl)CCl | inactive | 
O=C(OC1CCCCC1)c1ccccc1C(=O)OC1CCCCC1 | inactive | 

From PubChem BioAssay (EPA / NIEHS)
